Assay outcomes (PubChem BioAssay)
BAZ2B block – inhibitors of human BAZ2B bromodomain; AlphaScreen BAZ2B-H3K14Ac peptide displacement; Potency, µM (doses to about 114 µM), for inactives: at the highest dose activity change, negative = inhibition, most hits filed as inhibitors; 360,000 compounds, 4.4% hits; AID 504333; note: potency is the fitted concentration of half-maximal effect; % is set by controls: 0 for no effect and ±100 for the full control effect; nearly all actives have a fitted effect of over 60% in size
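BAZ2B (50 nM) with biotin-H3(5-23)K14Ac peptide (50 nM) in PBS pH 7.4, 0.01% Tween-20, preformed 30 min, then compound 30 min at room temperature; top concentration 110uM. AlphaScreen streptavidin donor/nickel chelate acceptor beads (10 ug/mL final), 20 min dark, signal read.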
PI5P4K alpha inh – inhibitors of human PI5P4K alpha. 330,000 compounds, 1.2% hits. PI5P4Kalpha enzyme, ADP-Glo luminescence, 60 min; hits give low values. AID 652105. max response, %. P48426; active = max response of -50% or lower; inconclusive = between -30% and -50%; inactive = -30% or higher; note: value at the top dose of about 77 µM; % is set by controls: 0 for no effect and ±100 for the full control effect
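Quantitative HTS of the MLSMR library against PI5P4Kalpha with substrate. ATP added last at 5 microM final; room temperature, 60 minutes. Remaining ATP depleted, ADP converted and read as luminescence.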
G9a block – G9a (human) methyltransferase inhibition; Potency, µM (top dose mostly 102 µM), without a hit: at the top dose activity, negative = inhibition, usual class: inhibitors; AID 504332; 350,000 compounds, 8.8% hits; G9a H3K9 monomethylation, AlphaScreen, 2 h; Q96KQ7; note: potency is the fitted concentration of half-maximal effect; % is set by controls: 0 for no effect and ±100 for the full control effect; nearly all actives have a fitted effect of over 75% in size
Target sequence (Q96KQ7 913-1193 limits assumed): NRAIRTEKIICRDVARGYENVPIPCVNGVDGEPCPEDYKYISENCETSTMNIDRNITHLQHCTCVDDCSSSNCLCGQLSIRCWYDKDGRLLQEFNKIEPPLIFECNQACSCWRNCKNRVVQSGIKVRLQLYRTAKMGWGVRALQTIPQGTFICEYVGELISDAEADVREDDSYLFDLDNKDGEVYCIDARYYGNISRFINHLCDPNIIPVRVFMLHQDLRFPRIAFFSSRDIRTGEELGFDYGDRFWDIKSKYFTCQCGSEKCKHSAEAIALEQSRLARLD
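G9a (20 nM) was preincubated 15 min with compound, then reacted 2 h at room temperature with 500 nM biotin-H3K9 peptide and 20 µM SAM. Monomethyl-H3K9 detected by AlphaScreen using anti-H3K9me1 antibody.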
HP1b chromo inh – HP1-beta chromodomain-methylated histone interaction inhibition. Potency, µM (series often up to 114 µM), inactives show at the top dose activity change, negative = inhibition, hits mostly inhibitors. AlphaScreen HP1-beta / biotin-H3K9me3 peptide binding. 390,000 compounds, 0.56% hits; note: potency is the fitted concentration of half-maximal effect; nearly all actives have a fitted effect of over 70% in size
Target sequence (P83916 whole entry, looked up): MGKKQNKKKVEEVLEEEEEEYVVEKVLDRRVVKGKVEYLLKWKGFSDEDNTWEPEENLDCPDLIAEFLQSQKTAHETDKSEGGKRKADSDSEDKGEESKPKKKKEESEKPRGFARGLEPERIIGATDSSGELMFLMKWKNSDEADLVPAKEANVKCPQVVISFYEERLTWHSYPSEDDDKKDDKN
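AlphaScreen: HP1-beta (50 nM) preformed 30 min with biotin-H3(1-18)K9me3 peptide (50 nM) in PBS pH 7.4, 0.01% Tween-20. Compound added for 30 min at RT, then streptavidin donor/nickel chelate acceptor beads (10 ug/mL) for 30 min.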
JMJD2A Tudor – JMJD2A Tudor domain (human) inhibition. 390,000 compounds, 4.4% hits. Potency, µM (titrated, usually from 114 µM), inactives show top-dose activity change, negative = inhibition, most hits filed as inhibitors. AlphaScreen JMJD2A-Tudor / H3K4me3 peptide binding. O75164; note: potency is the fitted concentration of half-maximal effect; % is set by controls: 0 for no effect and ±100 for the full control effect; nearly all actives have a fitted effect of over 50% in size
L3MBTL1 block – blocks human L3MBTL1; Q9Y468; AlphaScreen L3MBTL1–H3K9me1 peptide binding; Potency, µM (titrated, usually from 57.1 µM), inactives show at the top dose activity, negative = inhibition, actives largely listed as inhibitors; 230,000 compounds, 0.66% hits; AID 485360; note: potency is the fitted concentration of half-maximal effect; % is set by controls: 0 for no effect and ±100 for the full control effect; nearly all actives have a fitted effect of over 60% in size
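AlphaScreen proximity signal between nickel-chelate acceptor and streptavidin donor beads (final 10 ug/mL) reports binding of 50 nM L3MBTL1 to 75 nM biotin-H3 K9me1 peptide; complex incubated with compounds 30 min at room temperature; cefsulodin titration as control.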
An asterisk follows results filed as active; ? = inconclusive; / = no result shown; ! = not active in a repeat; [ ] = dose if it differs, or a comment. Shown are actives, neighbours in structure and some others; about 11% of the full set was active somewhere. Unless noted, calls come from the whole dose curve; as a rule, active = well fitted inhibition curve with a large enough effect; inconclusive = small, poorly fitted or top-dose-only effect; inactive = no such curve, though single readings can be large or run the other way.

SMILES	BAZ2B block	PI5P4K alpha inh	G9a block	HP1b chromo inh	JMJD2A Tudor	L3MBTL1 block
CS(=O)(=O)N1CCc2cc(C(=O)Nc3ccc(Cl)c(C(F)(F)F)c3)ccc21	-11%	/	-21%[59 µM]	43%	-25%	/
COc1ccc(/C=C/C(=O)O)cc1	/	1	37%[59 µM]	24%	-13%	-6%
CCOc1ccccc1NC(=O)c1c2c(nc3ccccc13)C(=O)N(C1CCCCC1)C2	-32%	/	-20%[59 µM]	19%	-33%	/
Cc1ccc(NC(=O)Cn2c(=O)n(Cc3ccc4c(c3)OCO4)c(=O)c3ccc(C(=O)NC4CCCCC4)cc32)c(C)c1	/	/	7%[59 µM]	27%	-8%	/
N#Cc1cccc(-c2cncnc2NCc2cccs2)c1	/	/	9%[0.501 µM]	/	/	/
Cc1cc(C)cc(C(=O)NC(CC(N)=O)c2ccc(NC3CCCCCCCCCCC3)c([N+](=O)[O-])c2)c1 (configuration not stated)	?	1	45µM*	-3%	?	2%
CCOC(=O)Cc1csc(NC(=O)c2cc(OC)cc(OC)c2)n1	8%	-8	16%[59 µM]	25%	79µM*	5%
COc1cc2ncnc(NCc3ccccc3F)c2cc1OC	-4%	3	?	22%	-19%	/
Cc1ccc(NC(=O)CN2CCN(C3CCCCC3)C(=O)C2=O)cc1C	-4%	/	8%[59 µM]	22%	0%	/
Cc1ccc(C(=O)Oc2coc(CSc3nnc(NC(=O)c4cccs4)s3)cc2=O)cc1	-37%	?	13µM*	30%	-36%	?
COc1ccc(NC(=O)CCS(=O)(=O)c2ccc3nc(C)sc3c2)cc1Cl	-5%	/	-5%[59 µM]	54%	1%	/
S=C(N=Nc1ccccc1)NNc1ccccc1	35µM*	-25	10µM*	16µM*	25µM*	?
CC(C)N1CCc2c(sc(NC(=O)c3ccc(S(=O)(=O)N4CCc5ccccc54)cc3)c2C(N)=O)C1	?	?	18µM*	3%	?	-21%
Cc1ccc(-c2nn(CCC(=O)O)cc2CCC(=O)O)cc1	1%	/	-5%	12%	-2%	/
CCC(C)n1c(=N)c(C(=O)NCc2ccco2)cc2c(=O)n3cc(C)ccc3nc21 (configuration not stated)	-2%	/	-21%[59 µM]	26%	-8%	/
COc1ccc(NC(=O)N2c3ccc(OC)cc3C(C)=CC2(C)C)cc1	45µM*	-1	50µM*	-22%	56µM*	-24%
CN(C)c1ccccc1C(=O)N1CCCC(C(=O)c2ccc3ccccc3c2)C1 (configuration not stated)	?	14	50µM*	-4%	?	-28%
Cc1cccc(NC(=O)c2sc(-n3nc(C)c(CCC(C)C)c3C)nc2C)c1C	-3%	/	-2%[59 µM]	56%	12%	/
CCCS(=O)(=O)Nc1c(C(=O)OC)[nH]c2ccccc12	1%	-3	50µM*	24%	0%	2%
COc1ccc(C(=O)CCN2CCN(c3ccc(OC)cc3)CC2)cc1	?	11	40µM*	9%	-31%	/
Cc1cccc(-c2[nH]c(C(C)(C)C)nc2-c2ccc3nccnc3c2)n1	/	/	2%[59 µM]	/	/	/
Cn1c(SCC(=O)c2ccc(F)cc2)nnc1-c1ccccc1Br	-1%	/	2%[59 µM]	29%	-7%	/
Cc1cccc(Cn2c(=O)n(Cc3ccc(C(=O)NC4CCN(Cc5ccccc5)CC4)cc3)c(=O)c3ccccc32)c1	-2%	/	-2%[59 µM]	21%	-4%	/
CC(C)OCCCN1C(=O)c2[nH]nc(-c3ccccc3O)c2C1c1ccccc1F (configuration not stated)	-22%	/	-6%[59 µM]	29%	-32%	/
COc1ccccc1CNc1nc(C)c(C(C)=O)s1	?	-6	11µM*	-19%	-23%	/
SMILES	BAZ2B block	PI5P4K alpha inh	G9a block	HP1b chromo inh	JMJD2A Tudor	L3MBTL1 block
CC(C)Nc1cc(N2CCN(C3CCCCC3)CC2)c2noc3c2c1C(=O)c1ccccc1-3	13µM*	/	?	?	22µM*	/
O=C(NC(NNc1ccc([N+](=O)[O-])cc1)(C(F)(F)F)C(F)(F)F)c1ccc(Cl)cc1	-39%	-67*	40µM*	-32%	?	/
COc1ccc(-c2c3c(=O)n(C)c(=O)n(C)c3cn2Cc2ccccn2)cc1	50µM*	/	?	40%	-36%	-1%
NC(=O)c1ccccc1NC(=O)CCCc1ccccc1	3%	2	-4%[0.501 µM]	17%	-12%	3%[2.29 µM]
CCN(C(=O)c1cnc2ccc(C)cn2c1=O)c1ccccc1	1%	/	0%[59 µM]	27%	-1%	/
O=Cc1cc(N=Nc2ccccc2Cl)ccc1O	10µM*	?	10µM*	?	25µM*	?
Cc1cccc(C(=O)NC2CCN(C(=O)Nc3ccc(F)cc3)CC2)c1	-2%	1	79µM*	-5%	-1%	/
